TEAD-YAP block: TEAD-YAP interaction inhibition; HEK-TIYL cells, TEAD-Gal4/YAP UAS-luciferase luminescence; inhibition, % at 9.12 µM; 640,000 tested, 1.4% active; in the data active = inhibition above about 32%;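 also: 0% = median of test compound wells and 100% = reference inhibitor wells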
FBW7 activator: activators of human E3 ligase FBW7 | 650,000 tested, 0.13% active | AlphaScreen FBW7–phospho-cyclin E peptide binding, activator screen | normalized activity (activation), % at 26.1 µM | Q969H0 | AID 1259310; in the data active = normalized activity above about 1.9%;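 also: purified mutant Fbw7 with reduced substrate affinity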
GPR151 ag: activators of human GPR151 | activation, % at 11.2 µM | 650,000 tested, 1% active | Q8TDV0 | PathHunter beta-arrestin GPR151 cells, luminescence; in the data active = activation above about 4.9%;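 also: 0% = median of compound wells and 100% = cells with positive control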
MITF inh: inhibitors of human MITF; 650,000 tested, 0.91% active; AlphaScreen MITF homodimerization, bead proximity signal; inhibition, % at 2.6 µM; O75030; in the data active = inhibition above about 50%;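 also: 0% = vehicle wells with protein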
Target sequence (O75030 whole entry, looked up): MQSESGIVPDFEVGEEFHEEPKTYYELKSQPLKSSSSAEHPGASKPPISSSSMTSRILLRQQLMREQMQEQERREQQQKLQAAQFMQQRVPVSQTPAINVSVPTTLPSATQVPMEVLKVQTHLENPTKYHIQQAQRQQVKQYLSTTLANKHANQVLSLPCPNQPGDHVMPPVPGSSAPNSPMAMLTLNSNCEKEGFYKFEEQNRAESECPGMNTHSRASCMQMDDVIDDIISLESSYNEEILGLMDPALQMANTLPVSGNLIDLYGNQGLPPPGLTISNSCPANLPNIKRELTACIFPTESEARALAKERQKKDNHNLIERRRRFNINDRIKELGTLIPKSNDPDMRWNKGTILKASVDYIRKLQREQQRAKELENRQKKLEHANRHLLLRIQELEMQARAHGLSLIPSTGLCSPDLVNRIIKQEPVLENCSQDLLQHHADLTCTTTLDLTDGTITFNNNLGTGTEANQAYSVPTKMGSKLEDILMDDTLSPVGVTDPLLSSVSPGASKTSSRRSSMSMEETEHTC
MITF confirm: confirmation of human MITF inhibitors; AlphaScreen MITF homodimerization, biotin/His-MITF beads; shares compounds with MITF inh; 4,700 tested, 16% active; inhibition, % at 2.6 µM;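 active = inhibition above a cutoff derived from the DMSO control wells, cut at about 28% in these data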;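 also: 0% = MITF dimer wells with DMSO only; inhibitors lower the bead chemiluminescence by keeping MITF from dimerizing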
AlphaScreen DR: AlphaScreen optical interference, dose response counter-screen. AlphaScreen optical interference counterscreen, cell-free. 480 tested, 6% active. IC50, µM. shares compounds with MITF inh; call rule not given here
AlphaScreen intf2: AlphaScreen optical interference, counter-screen; shares compounds with MITF inh; LysRS AlphaScreen counterscreen, signal interference, triplicate; inhibition, % at 2.6 µM; 4,700 tested, 7.6% active; AID 1259376;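 active = inhibition above a cutoff derived from the DMSO control wells, cut at about 30% in these data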
Numbers without * were called inactive; i = inactive; / = not tested or not shown; ! = not confirmed by another sample. A selection: hits, their analogues and other compounds. The true share with any hit is near 3.5%.

SMILES	TEAD-YAP block	FBW7 activator	GPR151 ag	MITF inh	MITF confirm	AlphaScreen intf2	others
CCOc1ccccc1N1CCN(Cc2ccoc2)CC1	2.2	0.2	0.2	52.5*	4.1	-1.9
CCOC(=O)C(CC)(CCC(=O)O)c1csc(N)n1 (stereo not given)	-0.6	0.7	-0.2	0.1	/	/
COc1cccc(C(=O)N2CCN(Cc3ccc(OC)c(Br)c3)CC2)c1	-6.6	-0.2	-0.5	51.7*	11.3	13.5
O=C1CSC(c2cc3c(cc2Br)OCO3)N1c1ccc(F)c(Cl)c1 (stereo not given)	8.7	1.0	1.4	-0.2	/	/
Nc1ncnc(Nc2ccccc2F)c1[N+](=O)[O-]	-17.2	0.0	0.0	-6.6	/	/
O=C(CN1CCCN(CC(=O)NCc2ccccc2)CC1)NCc1ccccc1	-9.5	0.1	-0.4	93.0*	3.6	-2.4
O=C1N[C@@H](CC2CCCCC2)C(=O)N2CCN(C(=O)NCc3ccccc3)C[C@H]12	3.3	-0.1	0.7	77.4*	68.4*	-8.9	AlphaScreen DR=>6.48
COc1ccc(OC)c(NC(=O)CN2CCN(Cc3ccccc3)CC2)c1	6.3	-0.3	1.9	61.6*	8.5	16.3
C=CCN(C)CCCCCCOc1ccc(C(=O)c2ccc(Br)cc2)c(F)c1	/	/	2.2	2.7	/	/
COc1ccc(OC)c(/C=C2\N=C(c3ccccc3OC)OC2=O)c1	-11.4	0.0	0.9	13.4	/	/
O=[N+]([O-])c1cc(/C=N/Nc2ccccn2)c(O)c([N+](=O)[O-])c1	-2.6	0.3	0.2	14.2	/	/
Cc1ccc(NC(=O)CN2CCC(C(=O)NC3CC3)CC2)cc1	-0.3	0.1	-1.1	111.8*	0.5	-7.6
Cn1cc(-c2ccc3nc(Nc4ccc(-n5cnc(N6CCOCC6)n5)cc4)ncc3c2)cn1	-8.4	0.1	0.3	36.0	/	/
C=CCc1cc(C)ccc1OCCCN1CC(C)OC(C)C1 (stereo not given)	-15.0	0.3	-0.7	53.4*	2.1	-1.0
COc1ccc(CN2CCN(C(=O)c3ccco3)CC2)cc1	-3.8	0.1	0.7	39.1	/	/
CCNC(=O)N1CCN(Cc2nc3ccccc3[nH]2)CC1	-2.2	0.1	-1.3	8.1	/	/
Cc1ccc2nc(C3CCN(S(=O)(=O)c4ccc5c(c4)OCCO5)CC3)[nH]c2c1	7.7	0.0	0.7	66.5*	11.8	18.6
CC(C)C[C@@H]1NC(=O)[C@H]2CN(C(=O)NCc3ccccc3)CCN2C1=O	10.9	-0.3	-0.4	78.3*	72.3*	-5.4	AlphaScreen DR=>6.48
Cc1cccc(N(CC(=O)N2CCN(c3ccc(F)cc3)CC2)S(C)(=O)=O)c1C	10.8	-0.1	-0.6	-4.4	/	/
N#CC(C#N)=C(N)/C(C#N)=C/c1ccc([N+](=O)[O-])o1	5.5	-0.9	1.1	84.3*	66.5*	5.7	AlphaScreen DR=>6.48
CN(C)CCNCCOc1ccc2ccccc2c1Br	-2.9	0.7	-0.7	58.5*	2.3	17.6
CCCCNc1nc2cc(OC)c(OC)cc2c2nc(-c3cccnc3)nn12	-13.7	-0.1	0.0	-7.0	/	/
O=C(NCc1nc2ccccc2[nH]1)c1ccnc(N2CCOCC2)c1	-1.4	-0.3	-1.3	19.6	/	/
Cc1ccccc1NC(=O)C1(NC(=O)c2cccc(N3C(=O)CSC3c3ccccc3)c2)CCCCC1 (stereo not given)	-7.1	0.2	0.4	-1.2	/	/
COc1cc(CN2CCN(Cc3ccccc3Br)CC2)cc2c1OCO2	0.6	-0.3	-1.0	73.2*	8.4	14.0
SMILES	TEAD-YAP block	FBW7 activator	GPR151 ag	MITF inh	MITF confirm	AlphaScreen intf2	others
NC(=O)n1c(CCC(=O)O)nc2sc3c(c2c1=O)CCC3	-9.7	-0.3	-0.4	77.7*	72.7*	-7.3	AlphaScreen DR=>6.75
O=C(Nc1nc2c(s1)COc1ccccc1-2)C1CCCN1S(=O)(=O)c1ccc(Cl)cc1 (stereo not given)	8.4	-0.1	1.3	51.9*	-0.3	-4.3
O=C(Cn1nnc(-c2ccccc2)n1)N/N=C/c1ccccc1C(F)(F)F	-0.5	0.4	1.2	11.6	/	/
COc1ccc(CN2CCc3c(C(=O)N4CCCC4)c(OC)cc(=O)n3CC2)cc1OC	7.1	1.3	1.0	9.8	/	/
Fc1ccccc1OCCCN1CCN(Cc2ccccc2)CC1	4.6	0.7	-1.2	64.1*	6.2	16.1
COc1cccc(OC)c1C(=O)N1CCN(Cc2ccncc2)CC1	1.9	-0.3	1.1	74.9*	-11.8	-4.9
COc1ccccc1NC(=O)c1ccc(N2C(=O)c3ccccc3C2=O)cc1	-8.6	-0.1	2.4	-5.9	/	/
O=C(C1CCN(Cc2cccnc2)CC1)N1CCCC1	6.4	-0.1	0.9	-0.1	/	/
COc1cccc(CN2CCN(C(=O)c3cccc4ccccc34)CC2)c1OC	-3.5	0.3	-2.0	53.7*	9.6	-11.6
OCCCNc1ccc2ncc(-c3ccccc3Cl)n2n1	8.0	-0.1	2.0	85.4*	12.6	17.3
O=S(=O)(NCCN1CCN(c2ccccc2F)CC1)c1ccccc1Cl	-4.5	-0.1	1.8	71.8*	2.4	-4.0
OCCN1CCN(c2cc(-c3ccccc3)c3ccccc3n2)CC1	1.7	0.0	-1.4	76.0*	5.6	10.5
CC(=O)N(C1=C(N2CCCCC2)C(=O)c2ccccc2C1=O)c1ccc(C)cc1	-11.7	-0.1	-0.5	23.5	/	/
CC(=O)Nc1cccc(-c2cnc3c(N4CCN(C)CC4)nccn23)c1	-67.8	-0.7	1.4	12.9	/	/
CC(=O)N(/C=C1\Sc2ccccc2C1=O)c1ccc(I)cc1	-10.7	-0.1	-0.4	-8.4	/	/
C/C=C\C1=C(C(=O)O)N2C(=O)C(NC(=O)C(N)c3ccc(O)cc3)C2SC1 (stereo not given)	-10.2	0.3	-1.1	50.8*	28.4*	4.6	AlphaScreen DR=>6.48
COc1ccc(-c2cc(NCCCN3CCCC3=O)ncn2)cc1	-11.0	0.1	-0.1	-3.0	/	/
CCOC(=O)c1[nH]c(C)c(/C=C/C2=CCN(C)CC2)c1C	14.8	0.2	0.1	15.4	/	/
CC(C)(c1ccccc1)c1ccc(OCCCNCCN)cc1	8.7	-0.1	1.0	-1.7	/	/
CCN(CC)CCN(C)Cc1ccc(NC(C)=O)cc1	5.3	0.4	0.6	63.6*	-6.9	-2.5
CN(C)c1cccc(Nc2cc(C(=O)NCCc3ccc(O)cc3)c3ccccc3n2)c1	0.4	0.1	0.8	69.8*	-2.8	3.0
Cc1cc(C)cc(NC(=O)c2ccc3c(=O)n(C4CCCCC4)c(SCC(=O)c4ccccc4)nc3c2)c1	-2.9	0.0	0.3	13.8	/	/
COc1ccc(CN2CCN(C(=O)c3ccncc3)CC2)cc1	-1.4	-0.4	1.8	74.9*	3.7	16.3
CC(C)COC(=O)c1ccc(N2CC(O)=C(c3nc4ccccc4[nH]3)C2=N)cc1	-5.2	0.2	-0.4	8.0	/	/
O=S(=O)(c1cccs1)N1CCN(c2cnccn2)CC1	-6.9	0.0	-1.0	2.3	/	/
CCOc1ccc(-c2cn3nc(COc4ccc(Cl)cc4Cl)n4c3c2CCCC4)cc1	-15.7	0.8	-1.5	58.8*	-9.3	-5.0
C=C1c2c(Cl)ccc(O)c2C(O)=C2C(=O)[C@]3(O)C(O)=C(C(N)=O)C(=O)[C@@H](N(C)C)[C@@H]3[C@@H](O)[C@H]12	5.4	-0.5	0.2	62.8*	85.3*	30.1*!	AlphaScreen DR=i

Assay outcomes: PubChem BioAssay, The Scripps Research Institute Molecular Screening Center
